TDP1 cell noCPT – qHTS for Inhibitors of human tyrosyl-DNA phosphodiesterase 1 (TDP1): qHTS in cells in absence of CPT; DT40 Tdp1-/- hTDP1 cells, no CPT, ATP luminescence, 48 h; Potency, µM (highest dose often 46.2 µM), actives largely listed as inhibitors; 420,000 tested, 15% active; AID 686978, 2013; also: nearly all actives have a fitted effect of over 55% in size
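Chicken DT40 Tdp1-/- cells complemented with human TDP1, screened without camptothecin (DMSO vehicle only), 400 cells/well. Compounds pin-transferred, cells incubated at 37 °C for at least 48 hr. Growth read as ATP-dependent luminescence (CellTiter-Glo, 30 min at RT).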
TDP1 cell CPT – growth inhibition of DT40 Tdp1-/-;hTDP1 cells with camptothecin (screen for TDP1 inhibitors); chicken DT40 Tdp1-/-;hTDP1 cells + 20 nM CPT, ATP luminescence, 48 h; 420,000 tested, 12% active; Potency, µM (highest dose often 46.2 µM), actives largely listed as inhibitors; also: nearly all actives have a fitted effect of over 55% in size
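Chicken DT40 Tdp1-/- cells stably complemented with human TDP1 were seeded at 400 cells/well in medium containing 20 nM camptothecin, exposed to pin-transferred compounds, and grown at 37 °C for at least 48 hr. Viability was read as ATP luminescence.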
ASM inhibitor – inhibitors of human secretory acid sphingomyelinase; Potency, µM (doses to about 57.5 µM), most hits filed as inhibitors; 340,000 tested, 0.006% active; placental ASM, HMU-PC fluorogenic substrate, 60 min; P17405
Target sequence (P17405 47-631 limits assumed): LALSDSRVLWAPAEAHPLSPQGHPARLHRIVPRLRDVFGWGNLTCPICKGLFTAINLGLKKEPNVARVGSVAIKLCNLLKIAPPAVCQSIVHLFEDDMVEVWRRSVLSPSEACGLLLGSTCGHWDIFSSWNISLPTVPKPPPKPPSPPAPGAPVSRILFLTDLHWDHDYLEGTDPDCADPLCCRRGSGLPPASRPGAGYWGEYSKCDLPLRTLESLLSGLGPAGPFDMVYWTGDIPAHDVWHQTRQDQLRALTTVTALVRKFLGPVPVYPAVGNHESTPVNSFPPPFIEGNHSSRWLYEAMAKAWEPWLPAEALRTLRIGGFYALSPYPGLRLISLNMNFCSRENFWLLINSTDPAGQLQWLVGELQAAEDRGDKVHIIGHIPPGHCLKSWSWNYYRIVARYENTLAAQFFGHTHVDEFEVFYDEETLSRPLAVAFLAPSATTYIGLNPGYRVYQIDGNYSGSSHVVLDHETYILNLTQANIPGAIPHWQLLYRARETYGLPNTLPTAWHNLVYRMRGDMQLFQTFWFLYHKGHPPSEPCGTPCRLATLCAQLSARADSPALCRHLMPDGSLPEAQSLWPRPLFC
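Human placenta-derived ASM preincubated with compound 10 min at room temperature, then reacted with 9 uM (final) fluorogenic HMU-PC substrate for 60 min at 37 C. Stop solution raises pH to 10; fluorescence read at Ex 386/Em 447 nm.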
HepG2 tox-1 – kills HepG2 cells in TGF-b inhibitor counter-screen; 410,000 tested, 0.76% active; HepG2 CAGA-GFP viability, ATP luminescence, 18 h; Potency, µM (top dose mostly 46.1 µM), usual class: cytotoxic
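HepG2 CAGA-GFP cells (1000/well, DMEM with 1% FBS) received compound, then TGF-beta at 500 pg/mL final, and were incubated 18 hours at 37 degrees C. Viability was read by CellTiter-Glo luminescence. Media-only wells were set as complete cell-killing and DMSO as no toxicity.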
IL1B secr inh – inhibitors of inflammasome signaling (IL-1 beta secretion) | activity change, % at 57.5 µM | AID 743279 | THP-1 LPS/ATP IL-1B secretion, AlphaLISA, 16 h; stronger effect = lower value | 360,000 tested, 4.7% active; in the data active = activity change below about -50%; inconclusive = mostly about -30% to -49%
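Secreted IL-1B measured by AlphaLISA bead assay after 16 h compound exposure of THP-1 cells; compounds (final up to 57.5 uM) added 1 h before LPS (250 ng/mL) and ATP (1.25 mM) stimulation; lower signal means less secretion.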
TGFb SMAD3 inh – inhibitors of TGF-b signaling. Potency, µM (highest dose often 46.1 µM), hits mostly inhibitors. 410,000 tested, 1.2% active. AID 588855. HepG2 CAGA-GFP TGF-b/SMAD3 reporter, GFP fluorescence, 18 h; TGF-beta stimulated, 500 pg/mL final; also: nearly all actives have a fitted effect of over 65% in size
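TGF-beta reporter screen: HEPG2 CAGA-GFP, 1% FBS, 500 pg/mL TGF-beta final, 18 h; per-cell GFP summed per well; curves fitted and categorized by class.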
TGFb confirm – confirmation of TGF-b signaling inhibitors in HepG2 reporter cells; shares compounds with TGFb SMAD3 inh; HepG2 CAGA-GFP TGF-b reporter, GFP fluorescence, 18 h; cells stimulated with TGF-beta, 500 pg/mL; Potency, µM (highest dose often 46.1 µM), actives largely listed as inhibitors; 1,600 tested, 63% active; AID 720534; also: nearly all actives have a fitted effect of over 65% in size
HepG2 tox-2 – counter-screen for TGF-b inhibitors: cytotoxicity in HepG2 cells. shares compounds with TGFb SMAD3 inh. HepG2 CAGA-GFP viability, ATP luminescence, 18 h; cells stimulated with TGF-beta, 500 pg/mL. Potency, µM (titrated, usually from 46.1 µM), most hits filed as inhibitors. 1,600 tested, 27% active. AID 720535; also: nearly all actives have a fitted effect of over 70% in size
CCL64 TGFb inh – blocks TGF-b signaling in CCL64 reporter cells. shares compounds with TGFb SMAD3 inh. CCL64 CAGA-GFP reporter, TGF-b stimulated, GFP fluorescence, 18 h. Potency, µM (series often up to 46.1 µM), hits mostly inhibitors. 1,600 tested, 41% active; also: nearly all actives have a fitted effect of over 65% in size
TGFb COP inh – TGF-b inhibition validated with COP promoter. shares compounds with TGFb SMAD3 inh. HepG2 COP-GFP TGF-b reporter, GFP fluorescence, 18 h; cells stimulated by added recombinant TGF-beta. Potency, µM (titrated, usually from 46.1 µM), actives largely listed as inhibitors. 1,600 tested, 3% active. AID 720537; also: nearly all actives have a fitted effect of over 70% in size
A number is an active result; 0 = inactive; ? = inconclusive; - = no result shown. Compounds with a hit are over-represented: about 19% of the library has one in this group of screens. Unless noted, calls follow the shape of the dose curve; as a rule, active = well fitted curve in the direction sought with a large enough effect; inconclusive = small, poorly fitted or top-dose-only effect, or another doubt; inactive = no such curve, though single readings can be large; an effect the other way counts as inactive or inconclusive.

SMILES	TDP1 cell noCPT	TDP1 cell CPT	ASM inhibitor	HepG2 tox-1	IL1B secr inh	TGFb SMAD3 inh	TGFb confirm	HepG2 tox-2	CCL64 TGFb inh	TGFb COP inh
Cc1cc(F)ccc1S(=O)(=O)Nc1ccccc1C(=O)NCc1cccnc1	0	0	0	0	0	0	-	-	-	-
Cc1ccc(CNC(=O)CCCn2nc(C)n3ccnc3c2=O)cc1	0	0	0	0	0	0	-	-	-	-
COc1ccc(C(NC(=O)CN2C(=O)NC3(CCc4ccccc43)C2=O)c2ccccc2)cc1 (stereo not drawn)	?	?	0	0	?	?	?	0	0	0
COc1ccc(Cc2c(-c3ccccc3)nc3ccc(Br)cn23)c(C)c1	20.6µM	20.6µM	-	0	0	10µM	?	?	?	0
O=C(Nc1cc(Sc2ccccn2)cc([N+](=O)[O-])c1)c1cccc(F)c1	?	?	0	0	0	11µM	10µM	?	13µM	0
CCc1ccc(CCC(=O)Nc2ncc(Cc3ccccc3Cl)s2)o1	5.8µM	5.17µM	0	0	0	2µM	?	0	0	0
CCc1cc(=O)oc2c3c(cc(OCC(=O)N[C@H](C(=O)O)[C@H](C)CC)c12)OC(C)(C)CC3	0	0	0	0	0	0	-	-	-	-
Cc1ccc(NC(=S)NCc2ccccc2)cc1S(=O)(=O)N1CCCCC1	?	?	0	0	0	15.8µM	23.1µM	?	25.9µM	0
CN1CCN2c3ccccc3CC3(C(=O)OC(C)(C)OC3=O)C2C1 (stereo not drawn)	0	0	-	0	-	0	-	-	-	-
COc1ccc(/C=C2\COc3ccccc3C2=O)cc1OC	20.6µM	14.6µM	0	0	-98.5	15.8µM	?	?	18.4µM	0
COc1cc(/C=C(/C(=O)c2cccs2)c2nc3ccccc3[nH]2)ccc1O	18.4µM	?	0	0	-106.3	15.8µM	7.31µM	13µM	13µM	0
CC(=NNc1nc2ccccc2o1)c1cc2ccccc2cn1	0.13µM	0.13µM	0	0	-102.3	0.316µM	?	18.4µM	?	0
COc1ccc(C(=O)c2cn(CC(=O)Nc3ccc4c(c3)OCO4)c3ccc(OC)cc3c2=O)cc1	?	?	-	0	-	0	-	-	-	-
C[C@@]12CCC=C[C@H]1[C@H](c1ccccc1Br)N(Cc1ccccc1)C2=O	16.4µM	?	0	0	0	17.8µM	18.4µM	?	?	0
Cc1nn(Cc2ccc(C(=O)N3CCN(C(=O)c4ccco4)CC3)o2)c(C)c1[N+](=O)[O-]	0	0	0	0	0	0	-	-	-	-
O=C1CCCN1CCCNc1nc(NCc2ccccc2)nc2ccsc12	18µM	18µM	-	0	?	3.2µM	2.9µM	7.3µM	5.2µM	0

Source: PubChem BioAssay
